Values joined by “and” are separate entries in the source; they are usually repeats but may differ in a detail not shown here. Identical values can stand only once. Records with an inconclusive call do not appear. Active and inactive are the calls of the source. Rule for the calls: active = hit-call score of the fitted dose curve at least 0.9, where 1 is the maximum; inconclusive = response in the unintended direction; inactive = score below 0.9.

The target in the assay is Cytochrome P450 2C19 (Homo sapiens) (UniProt P33261). The assay is described as follows: NVS_ADME_hCYP2C19: NovaScreen (NVS) CYP450-related Enzyme Activity (ADME) Assay for human CYP2C19 (AID 2283113).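 Note: potency for inhibition seen as loss of fluorescent signal.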 Here is the method:
NVS_ADME_hCYP2C19 is a biochemical, single-readout assay that uses extracted gene-proteins from insect cells in a cell-free assay. Measurements were taken 1 hour after chemical dosing in a 96-well plate.NVS_ADME_hCYP2C19 is one of one assay component(s) measured or calculated from the NVS_ADME_hCYP2C19 assay. It is designed to make measurements of enzyme activity, a form of enzyme reporter, as detected with fluorescence intensity signals by Fluorescence technology.Data from the assay component NVS_ADME_hCYP2C19 was analyzed into 1 assay endpoint. This assay endpoint, NVS_ADME_hCYP2C19, was analyzed in the positive analysis fitting direction relative to Acetonitrile as the negative control and baseline of activity. Using a type of enzyme reporter, loss-of-signal activity can be used to understand changes in the enzymatic activity as they relate to the gene CYP2C19. Furthermore, this assay endpoint can be referred to as a primary readout, because this assay has produced multiple assay endpoints where this one serves a enzymatic activity function. To generalize the intended target to other relatable targets, this assay endpoint is annotated to the cyp intended target family, where the subfamily is xenobiotic metabolism.
Binding assays used specific radioligands (tritiated, iodinated) with non-radioactive competitive displacement ligands in agonist or antagonist protocols (as indicated) and various reference compounds and inhibitors to titrate specific binding to receptors and transporters. Most enzyme assays (CYPs, kinases, phosphatases, proteases, HDACs) used recombinant protein and specific substrates (fluorescence mostly, some colorimetric and radioactive) and inhibitors, followed by a biochemical separation of substrate and product. All assays for the biochemical HTS were initially run in duplicate at a single concentration (10 uM for CYP450 assays and 25 uM for all others). […] Each assay was run with positive and negative controls, and concurrent controls on every plate. The follow-up (secondary) screen tested active chemical-pairs in concentration series, as well as a few additional assays not tested in the primary screen, some selected negative inactives, and several cases re-run in the concentration series for confirmatory purposes.
Usually AC50 stands for the concentration at which the activity in the assay is half-maximal. Regarding `Nc1ccc(-c2ccc(N)c(Cl)c2)cc1Cl`, the AC50 is 2.34 µM (active).

Take `O=C(O)C(F)(F)C(F)(F)C(F)(F)C(F)(F)C(F)(F)C(F)(F)C(F)(F)C(F)(F)C(F)(F)C(F)(F)F`: the AC50 is 16.2 µM (active).

For the compound `CC1(C)CCC(Cc2ccc(Cl)cc2)C1(O)Cn1cncn1` (stereo not drawn), the AC50 was 0.304 µM (active).

Consider `O=C1C2(Cl)C3(Cl)C4(Cl)C(Cl)(Cl)C5(Cl)C3(Cl)C1(Cl)C5(Cl)C24Cl` (stereo not drawn), for which the AC50 was 458 nM (active) and 1.44 µM (active) and 374 nM (active).

For `CC(C)(C)c1cc(O)ccc1O`, the AC50 was 5.9 µM (active).

As to `Oc1ccc(-c2ccccc2)cc1`, the AC50 is 0.47 µM (active).

As for `Fc1ccc(C2(Cn3cncn3)OC2c2ccccc2Cl)cc1` (stereo not drawn), the AC50 was 1.56 µM (active).

For the compound `CCOP(=S)(OCC)Oc1ccc(S(C)=O)cc1` (stereo not drawn), the AC50 was 0.528 µM (active).

As to `COc1cc(-c2ccc(N)c(OC)c2)ccc1N`, the AC50 is 3.49 µM (active) and 2.33 µM (active).

As to `CCOP(=S)(OCC)SCSP(=S)(OCC)OCC`, the AC50 was 4.36 µM (active).

On to `CCN1CCC2(CC1)COc1cc3c(cc12)N(C(=O)c1ccc(-c2ccc(-c4nnc(C)o4)cc2C)cc1)CC3`, for which the AC50 was 2.84 µM (active).

As for `Cn1sc(Cl)cc1=O`, the AC50 is 5.77 µM (active).

As to `COP(=S)(OC)Oc1ccc(S(=O)(=O)N(C)C)cc1`, the AC50 is 0.19 µM (active).

Take `O=S(=O)(c1ccc(Cl)cc1)c1ccc(Cl)cc1`: the AC50 is 1.39 µM (active) and 821 nM (active).

With `COP(=S)(OC)Oc1ccc(Sc2ccc(OP(=S)(OC)OC)cc2)cc1`, the AC50 is 4.32 µM (active) and 1.06 µM (active).

With `CC(=O)[O][Hg][c]1ccccc1`, the AC50 is 1.04 µM (active).

Regarding `Clc1ccc(C2(Cn3cncn3)CC(Br)CO2)c(Cl)c1` (stereo not drawn), the AC50 is 0.243 µM (active).

Consider `CCCCCCCCC(=O)NCc1ccc(O)c(OC)c1`, for which the AC50 is 1.66 µM (active).

(Values after PubChem BioAssay (EPA / NIEHS).)
